Reference: PubChem BioAssay (NCATS)
Inconclusive results are not listed. Calls of active or inactive are those of the source. The call rests on the fitted dose curve.

test: Confirmatory qHTS to identify inhibitors of SARS-CoV-2 cell entry (AID 1645844); conditions: SARS-CoV-2 pseudotyped particle cell entry, luciferase; series mostly up to 57.2 µM; further: nearly all actives have a fitted effect of over 45% in size; further: potency means the concentration at half of the fitted maximal effect
Method in brief: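 Luminescence entry read-out after 48 h: spike-pseudotyped MLV particles (Wuhan-Hu-1, 19-aa C-terminal truncation) added to compound-pretreated (1 h) HEK293-ACE2 cells; Data were normalised to bald PP and spike PP wells.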

**Q.** For `CC(C)c1cnn2c(NCc3ccccc3)cc(N[C@@H](CO)[C@H](O)CO)nc12`, which Potency is on record?
**A.** Its Potency is 0.607 µM (active).

**Q.** With `CO[C@@H]1C(N(C)C(=O)c2ccccc2)C[C@H]2O[C@]1(C)n1c3ccccc3c3c4c(c5c6ccccc6n2c5c31)C(=O)NC4=O` (stereo partly drawn) as the compound, how does the Potency read?
**A.** Its Potency is 21.5 µM (active).

**Q.** For `O=C1NCCc2[nH]c(-c3ccncc3)cc21`, which Potency is on record?
**A.** Its Potency is 9.61 µM (active).

**Q.** With `Cc1c(-c2ccc(O)cc2)n(Cc2ccc(OCCN3CCCCCC3)cc2)c2ccc(O)cc12` as the compound, how does the Potency read?
**A.** The Potency was 15.2 µM (active).

**Q.** For `CCCCC(C)(C)[C@H](O)C=C[C@H]1[C@H](O)CC(=O)[C@H]1CC=CCCCC(=O)O`, which Potency is on record?
**A.** The Potency was 17.1 µM (active).

**Q.** Which Potency does the source give for `O=C(NCCCCN1CCOCC1)c1cc2ccccc2o1` here?
**A.** The Potency was “inactive”.

**Q.** Which Potency does the source give for `N#CC1(c2cccc(C(=O)Nc3cc(Oc4ccc5nc(NC(=O)C6CC6)sc5n4)ccc3F)c2Cl)CC1` here?
**A.** Its Potency is 2.71 µM (active).

**Q.** With `C[N+](C)([O-])CCNc1ccc(NCC[N+](C)(C)[O-])c2c1C(=O)c1c(O)ccc(O)c1C2=O` as the compound, how does the Potency read?
**A.** Its Potency is 19.2 µM (active).

**Q.** For `CC(C)c1nn(-c2c(Cl)cccc2Cl)c2nc(Cc3ccc(OCCO)cc3)[nH]c(=O)c12`, which Potency is on record?
**A.** The Potency was 0.0341 µM (active).

**Q.** Which Potency does the source give for `CS(=O)(=O)N(Cc1ccco1)CC(O)Cn1c2ccccc2c2ccccc21` (stereo not drawn) here?
**A.** The Potency was 6.81 µM (active).

test: Cytotoxicity counterscreen for inhibitors of SARS-CoV-2 cell entry (AID 1645845); conditions: cell viability (SARS-CoV-2 entry assay cells); series mostly up to 57.1 µM; further: nearly all actives have a fitted effect of over 50% in size
Method in brief: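 ATP-content luminescence (ATPLite 1step, 15 min RT) read after 48 h compound exposure of Expi293F cells stably expressing human ACE2; normalized to cells-only wells and media-only wells.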

**Q.** Which Potency does the source give for `Clc1ccc(COC(Cn2ccnc2)c2ccc(Cl)cc2Cl)c(Cl)c1` (stereo not drawn) here?
**A.** Its Potency is “inactive”.

**Q.** Which Potency does the source give for `CN(C/C=C/c1ccccc1)Cc1cccc2ccccc12` here?
**A.** The Potency was “inactive”.

**Q.** With `CC(C)c1cnn2c(NCc3ccccc3)cc(N[C@@H](CO)[C@H](O)CO)nc12` as the compound, how does the Potency read?
**A.** Its Potency is “inactive”.

**Q.** With `CO[C@@H]1C(N(C)C(=O)c2ccccc2)C[C@H]2O[C@]1(C)n1c3ccccc3c3c4c(c5c6ccccc6n2c5c31)C(=O)NC4=O` (stereo partly drawn) as the compound, how does the Potency read?
**A.** Its Potency is “inactive”.

**Q.** Which Potency does the source give for `O=C1NCCc2[nH]c(-c3ccncc3)cc21` here?
**A.** Its Potency is “inactive”.

**Q.** With `Cc1c(-c2ccc(O)cc2)n(Cc2ccc(OCCN3CCCCCC3)cc2)c2ccc(O)cc12` as the compound, how does the Potency read?
**A.** The Potency was “inactive”.

**Q.** With `CCCCC(C)(C)[C@H](O)C=C[C@H]1[C@H](O)CC(=O)[C@H]1CC=CCCCC(=O)O` as the compound, how does the Potency read?
**A.** The Potency was “inactive”.

**Q.** With `O=C(NCCCCN1CCOCC1)c1cc2ccccc2o1` as the compound, how does the Potency read?
**A.** Its Potency is “inactive”.

**Q.** With `Cc1ccc(C(=O)Nc2cccc(C(F)(F)F)c2)cc1Nc1nc(-c2cccnc2)nc2c1cnn2C` as the compound, how does the Potency read?
**A.** Its Potency is “inactive”.

**Q.** Which Potency does the source give for `N#CC1(c2cccc(C(=O)Nc3cc(Oc4ccc5nc(NC(=O)C6CC6)sc5n4)ccc3F)c2Cl)CC1` here?
**A.** The Potency was “inactive”.

**Q.** For `O=C1C[C@@H](c2ccc(O)cc2)Oc2cc(O)cc(O)c21`, which Potency is on record?
**A.** Its Potency is “inactive”.

**Q.** With `C[N+](C)([O-])CCNc1ccc(NCC[N+](C)(C)[O-])c2c1C(=O)c1c(O)ccc(O)c1C2=O` as the compound, how does the Potency read?
**A.** Its Potency is “inactive”.

**Q.** For `CC(C)c1nn(-c2c(Cl)cccc2Cl)c2nc(Cc3ccc(OCCO)cc3)[nH]c(=O)c12`, which Potency is on record?
**A.** Its Potency is “inactive”.

**Q.** With `COc1ccc(CCN(C)CCCC(C#N)(c2ccc(OC)c(OC)c2)C(C)C)cc1OC` (stereo not drawn) as the compound, how does the Potency read?
**A.** The Potency was “inactive”.

**Q.** With `CS(=O)(=O)N(Cc1ccco1)CC(O)Cn1c2ccccc2c2ccccc21` (stereo not drawn) as the compound, how does the Potency read?
**A.** Its Potency is “inactive”.

**Q.** With `O=S(=O)(c1cccc2c(I)cccc12)N1CCCNCC1` as the compound, how does the Potency read?
**A.** Its Potency is “inactive”.

test: Primary qHTS to identify inhibitors of SARS-CoV-2 cell entry (AID 1645846); conditions: SARS-CoV-2 pseudovirus cell entry assay, luminescence; activity change, negative = inhibition: at 57.1 µM (top of the series) unless noted; series mostly up to 57.1 µM; further: nearly all actives have a fitted effect of over 45% in size
Method in brief: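 Inhibition of spike-mediated entry was scored in human ACE2-transfected Expi293F cells. Particles were MLV-pseudotyped with Wuhan-Hu-1 S carrying a 19-aa C-terminal deletion; signal was luciferase after two days, scaled between spike PP and fusion-protein-free PP.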

**Q.** Which activity change, negative = inhibition does the source give for `CC(C)c1cnn2c(NCc3ccccc3)cc(N[C@@H](CO)[C@H](O)CO)nc12` here?
**A.** Its activity change, negative = inhibition is -93.9%.

**Q.** Which activity change, negative = inhibition does the source give for `CO[C@@H]1C(N(C)C(=O)c2ccccc2)C[C@H]2O[C@]1(C)n1c3ccccc3c3c4c(c5c6ccccc6n2c5c31)C(=O)NC4=O` (stereo partly drawn) here?
**A.** The activity change, negative = inhibition was -47%.

**Q.** Which activity change, negative = inhibition does the source give for `O=C1NCCc2[nH]c(-c3ccncc3)cc21` here?
**A.** Its activity change, negative = inhibition is -95%.

**Q.** For `CCCCC(C)(C)[C@H](O)C=C[C@H]1[C@H](O)CC(=O)[C@H]1CC=CCCCC(=O)O`, which activity change, negative = inhibition is on record?
**A.** The activity change, negative = inhibition was -55.7%.

**Q.** With `O=C(NCCCCN1CCOCC1)c1cc2ccccc2o1` as the compound, how does the Potency read?
**A.** Its Potency is “inactive”.

**Q.** With `N#CC1(c2cccc(C(=O)Nc3cc(Oc4ccc5nc(NC(=O)C6CC6)sc5n4)ccc3F)c2Cl)CC1` as the compound, how does the activity change, negative = inhibition read?
**A.** The activity change, negative = inhibition was -79.3%.

**Q.** For `O=C1C[C@@H](c2ccc(O)cc2)Oc2cc(O)cc(O)c21`, which Potency is on record?
**A.** Its Potency is “inactive”.

**Q.** With `C[N+](C)([O-])CCNc1ccc(NCC[N+](C)(C)[O-])c2c1C(=O)c1c(O)ccc(O)c1C2=O` as the compound, how does the activity change, negative = inhibition read?
**A.** Its activity change, negative = inhibition is -13.5%.

**Q.** With `CC(C)c1nn(-c2c(Cl)cccc2Cl)c2nc(Cc3ccc(OCCO)cc3)[nH]c(=O)c12` as the compound, how does the activity change, negative = inhibition read?
**A.** The activity change, negative = inhibition was -95.3%.

**Q.** For `OCCCNc1cc(-c2ccnc(Nc3cccc(Cl)c3)n2)ccn1`, which activity change, negative = inhibition is on record?
**A.** Its activity change, negative = inhibition is -94.2%.

**Q.** With `CS(=O)(=O)N(Cc1ccco1)CC(O)Cn1c2ccccc2c2ccccc21` (stereo not drawn) as the compound, how does the activity change, negative = inhibition read?
**A.** The activity change, negative = inhibition was -37.4%.

**Q.** For `O=S(=O)(c1cccc2c(I)cccc12)N1CCCNCC1`, which activity change, negative = inhibition is on record?
**A.** The activity change, negative = inhibition was -29.1%.

test: VSVG counterscreen qHTS to identify inhibitors of SARS-CoV-2 cell entry (AID 1645847); conditions: VSV-G pseudotyped particle entry, luciferase; series mostly up to 57.2 µM; further: nearly all actives have a fitted effect of over 65% in size; further: potency means the concentration at half of the fitted maximal effect; on activity change, negative = inhibition: on the % scale 0 is the no-effect control and ±100 the full control effect
Method in brief: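 Luminescence from a luciferase reporter, normalised to bald particle and VSV-G pseudotyped particle wells, is the read-out. Cells are HEK293 expressing human ACE2, exposed to compound 1 h before a 48 h particle infection at 37 °C.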

**Q.** Which Potency does the source give for `CC(C)c1cnn2c(NCc3ccccc3)cc(N[C@@H](CO)[C@H](O)CO)nc12` here?
**A.** The Potency was 0.482 µM (active).

**Q.** Which Potency does the source give for `CO[C@@H]1C(N(C)C(=O)c2ccccc2)C[C@H]2O[C@]1(C)n1c3ccccc3c3c4c(c5c6ccccc6n2c5c31)C(=O)NC4=O` (stereo partly drawn) here?
**A.** The Potency was 27.1 µM (active).

**Q.** For `O=C1NCCc2[nH]c(-c3ccncc3)cc21`, which Potency is on record?
**A.** The Potency was 9.61 µM (active).

**Q.** Which Potency does the source give for `Cc1c(-c2ccc(O)cc2)n(Cc2ccc(OCCN3CCCCCC3)cc2)c2ccc(O)cc12` here?
**A.** The Potency was 27.1 µM (active).

**Q.** For `CCCCC(C)(C)[C@H](O)C=C[C@H]1[C@H](O)CC(=O)[C@H]1CC=CCCCC(=O)O`, which Potency is on record?
**A.** The Potency was 19.2 µM (active).

**Q.** For `O=C(NCCCCN1CCOCC1)c1cc2ccccc2o1`, which Potency is on record?
**A.** The Potency was “inactive”.

**Q.** With `N#CC1(c2cccc(C(=O)Nc3cc(Oc4ccc5nc(NC(=O)C6CC6)sc5n4)ccc3F)c2Cl)CC1` as the compound, how does the Potency read?
**A.** Its Potency is 0.304 µM (active).

**Q.** Which Potency does the source give for `C[N+](C)([O-])CCNc1ccc(NCC[N+](C)(C)[O-])c2c1C(=O)c1c(O)ccc(O)c1C2=O` here?
**A.** Its Potency is 10.8 µM (active).

**Q.** For `CC(C)c1nn(-c2c(Cl)cccc2Cl)c2nc(Cc3ccc(OCCO)cc3)[nH]c(=O)c12`, which Potency is on record?
**A.** Its Potency is 0.0541 µM (active).

**Q.** For `CS(=O)(=O)N(Cc1ccco1)CC(O)Cn1c2ccccc2c2ccccc21` (stereo not drawn), which Potency is on record?
**A.** The Potency was 0.429 µM (active).
